The results in this text go back to the supplement of paper PMC12669032.

Values without a mark were called inactive.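 The calls were made as follows: active = AUC reduced over 20% with Padj below 0.05 in at least 2 of 3 replicates; inactive = otherwise.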

The assay concerns Streptococcus salivarius. Put plainly: growth AUC relative to DMSO control (median of replicates) (fraction); higher = more growth (less inhibition), active = hit call of the paper. The conditions noted are these: 20 µM; 24 h. The gist of the method: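 Gut bacterial monocultures were grown anaerobically at 37 °C in mGAM, starting at OD600 0.05, with 20 µM compound (1% DMSO) in round-bottom 96-well plates under pierced gas-permeable seals. OD600 was read hourly for 24 h. Area under the growth curve (minimum OD set to 0) was normalised to the plate median of DMSO controls, or to row and column medians on the industrial chemical plate. The value is the median of three biological replicates grown on separate days.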
For the compound `CC(=O)CC(c1ccco1)c1c(O)c2ccccc2oc1=O` (centres undefined), the “growth AUC” value was 0.989.

Take `C[N+](C)(C)CCCl.[Cl-]`: the “growth AUC” value is 1.03.

As for `CCOP(=O)(OCC)Oc1ccc([N+](=O)[O-])cc1`, the “growth AUC” value was 1.01.

As to `c1nc[n]([Sn]([CH]2CCCCC2)([CH]2CCCCC2)[CH]2CCCCC2)n1`, the “growth AUC” value is 1.01.

As to `O=C(NCCc1ncc(C(F)(F)F)cc1Cl)c1ccccc1C(F)(F)F`, the “growth AUC” value is 1.01.

As for `CC(C)C1(C)N=C(c2nc3ccccc3cc2C(=O)O)NC1=O` (centres undefined), the “growth AUC” value was 0.935.

Consider `O=[N+]([O-])c1c(Cl)c(Cl)cc(Cl)c1Cl`, for which the “growth AUC” value is 1.

On to `Cc1ccn2nc(S(=O)(=O)Nc3c(F)cccc3F)nc2n1`, for which the “growth AUC” value is 0.965.

With `COC(=O)Nc1cccc(OC(=O)Nc2cccc(C)c2)c1`, the “growth AUC” value was 0.996.

Regarding `N#CC(CCc1ccc(Cl)cc1)(Cn1cncn1)c1ccccc1` (centres undefined), the “growth AUC” value was 0.934.

`CN(C)C(=S)SSC(=S)N(C)C`: the “growth AUC” value is 0.956.

As to `CC1(C)[C@H](C=C(Cl)Cl)[C@H]1C(=O)OCc1c(F)c(F)cc(F)c1F`, the “growth AUC” value was 1.02.

`COC[C@H](C)N(C(=O)CCl)c1c(C)csc1C`: the “growth AUC” value is 1.04.

Regarding `CCCN(CCC)c1c([N+](=O)[O-])cc(S(N)(=O)=O)cc1[N+](=O)[O-]`, the “growth AUC” value is 0.985.

Consider `COP(=S)(NC(C)C)Oc1ccccc1C(=O)OC(C)C` (centres undefined), for which the “growth AUC” value is 0.977.

Take `ClC1=C(Cl)C(Cl)(C2(Cl)C(Cl)=C(Cl)C(Cl)=C2Cl)C(Cl)=C1Cl`: the “growth AUC” value is 0.962.

In the case of `Oc1ccc(-c2ccccc2)cc1`, the “growth AUC” value is 0.968.

Turning to `CCOP(=S)(OCC)Oc1ccc(=O)n(-c2ccccc2)n1`, the “growth AUC” value is 0.983.

As to `Nc1nc(N)nc(NC2CC2)n1`, the “growth AUC” value was 0.981.

Consider `Nc1cccc(Cl)c1Cl`, for which the “growth AUC” value is 1.01.

`O=C(Nc1ccc(F)cc1F)c1cccnc1Oc1cccc(C(F)(F)F)c1`: the “growth AUC” value was 0.958.

For the compound `Nc1c([N+](=O)[O-])ccc(Oc2ccccc2)c1Cl`, the “growth AUC” value is 0.929.

As for `Cc1ccc(N=CN(C)C=Nc2ccc(C)cc2C)c(C)c1`, the “growth AUC” value is 0.967.

With `CCC(C)[C@H]1O[C@]2(C=C[C@@H]1C)C[C@@H]1C[C@@H](C/C=C(\C)[C@@H](O[C@H]3C[C@H](OC)[C@@H](O[C@H]4C[C@H](OC)[C@@H](O)[C@H](C)O4)[C@H](C)O3)[C@@H](C)/C=C/C=C3\CO[C@@H]4[C@H](O)C(C)=C[C@@H](C(=O)O1)[C@]34O)O2.CO[C@H]1C[C@H](O[C@H]2[C@H](C)O[C@@H](O[C@@H]3/C(C)=C/C[C@@H]4C[C@@H](C[C@]5(C=C[C@H](C)[C@@H](C(C)C)O5)O4)OC(=O)[C@@H]4C=C(C)[C@@H](O)[C@H]5OC/C(=C\C=C\[C@@H]3C)[C@]54O)C[C@@H]2OC)O[C@@H](C)[C@@H]1O` (some centres undefined), the “growth AUC” value is 0.961.

In the case of `CN(C)C(CSS(=O)(=O)[O-])CSS(=O)(=O)O.[Na+]`, the “growth AUC” value was 0.979.

For `Cc1[nH]c(=O)n(C(C)(C)C)c(=O)c1Cl`, the “growth AUC” value is 1.02.

Regarding `CCOP(=S)(OCC)Oc1cc(C)nc(C(C)C)n1`, the “growth AUC” value was 1.03.

In the case of `CCNC(=O)NC(=O)/C(C#N)=N/OC`, the “growth AUC” value is 0.949.

Turning to `CCOc1ccc(C(C)(C)COCc2cccc(Oc3ccccc3)c2)cc1`, the “growth AUC” value is 0.983.

As to `Nc1nc(N)nc(N)n1`, the “growth AUC” value was 1.02.

In the case of `COc1ccc(-c2ccccc2)cc1NNC(=O)OC(C)C`, the “growth AUC” value was 1.02.

As to `CCCCC(CC)COC(=O)c1ccccc1C(=O)OCC(CC)CCCC` (centres undefined), the “growth AUC” value is 0.967.

With `CCCCNC(=O)n1c(NC(=O)OC)nc2ccccc21`, the “growth AUC” value is 0.999.

Consider `COc1cc(OC)n2nc(S(=O)(=O)Nc3c(Cl)ccc(C)c3Cl)nc2n1`, for which the “growth AUC” value was 0.954.

As for `CCCCC(C#N)(Cn1cncn1)c1ccc(Cl)cc1` (centres undefined), the “growth AUC” value is 0.993.

As for `CN=C=S`, the “growth AUC” value was 0.994.

`CC1=C(C(=O)Nc2ccccc2)SCCO1`: the “growth AUC” value was 1.08.

Turning to `CCOCn1c(-c2ccc(Cl)cc2)c(C#N)c(Br)c1C(F)(F)F`, the “growth AUC” value is 0.944.

As for `CCOCCN(C(=O)CCl)C(=C(C)C)c1ccccc1`, the “growth AUC” value is 0.993.
